outcome, Potency and max response data for 31 molecules are collected here from PubChem BioAssay (NCATS).

A short description of test [1]: qHTS to identify inhibitors of the type 1 interferon - major histocompatibility complex class I in skeletal muscle: primary screen against the NCATS LOPAC collection (AID 1347405).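 Note: lytic HiBiT luminescence reporting HLA-B protein level; % is set by controls: 0 for no effect and ±100 for the full control effect.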 In short, it runs like this: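 Luminescence from HiBiT fused to endogenous HLA-B in CRISPR-engineered human myoblasts served as the read-out. Cells received 4.0 ng/ml IFN-beta plus compound (seven concentrations, 1:4.3 steps, highest 46 uM final) for 24 hrs before lytic detection.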

The nature of test [2]: qHTS for inhibitors of adenylyl cyclases using a fission yeast platform: a pilot screen against the NCATS LOPAC library (AID 1347410).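 Note: plate controls were DMSO vehicle for no effect and DPI positive control for full effect.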 A digest of the protocol:
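S. pombe CHP2027 (AC9-GNAS-PDE4D2) carrying a PKA-repressed fbp1-GFP reporter was exposed to LOPAC compounds (final up to 57 µM) for 18 h at 30C in the dark, in EMM with histidine, lysine and uracil; GFP gain-of-signal read by laser scanning cytometry.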
(qHTS replaces the single test concentration by a dilution series.)

Test [3] can be described thus: Validation qHTS assay for inhibitors of Activation Induced Cytidine Deaminase (AID): UDG Counterscreen signal (AID 1347427). Note: 0% is about no effect. A digest of the protocol: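 Counterscreen read of UDG activity (2 U/mL, 4/3x) in the FRET deamination format with AID (1 uM, 4/3x), DJC20/DJC23 substrates (250 nM, 4x), 4 h at room temperature. NaOH stop, fluorescence at 560 ex/665 em.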
The nature of test [4]: Primary qHTS for inhibitors of La Crosse Virus (LACV) - induced cell death in SH-SY5Y cells (AID 1508616).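 Note: top concentration of the series differs between compounds; 0% = infected DMSO wells and 100% = uninfected DMSO wells; higher means more rescue of cells from virus-induced death.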 A digest of the protocol:
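Protection against LACV-induced cell death is scored in SH-SY5Y cells exposed to compounds and virus (0.01 MOI) for 6 days. Data normalized to virus-infected DMSO wells and virus-free DMSO wells.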

Test [5] concerns the target Calcium and integrin-binding protein 1 (Homo sapiens) (UniProt Q99828). In words: Validation qHTS for Identification of Calcium Integrin Binding protein 1 (CIB1) Competitor (AID 1508618). Note: % is set by controls: 0 for no effect and ±100 for the full control effect. A digest of the protocol:
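CIB1-GST (1 uM final) incubated 15 min at room temperature with compounds (up to 114 uM), then FITC-labelled alphaIIb peptide (100 nM) added. FP read (Ex 480/Em 540) after 15 min, pH 7.4 buffer containing 5 mM CaCl2.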

Test [6] can be described thus: Primary qHTS for small molecule stabilizers of the endoplasmic reticulum resident proteome: Secreted ER Calcium Modulated Protein (SERCaMP) assay (AID 1508630). Note: potency is the fitted concentration of half-maximal effect. A digest of the protocol:
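GLuc-SERCaMP-expressing SH-SY5Y cells, pretreated 16 h with compound, are challenged with thapsigargin to empty ER calcium stores; after 4 h, coelenterazine is added directly to the medium and luminescence is imaged.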

The nature of test [7]: qHTS to identify inhibitors of the type 1 interferon - major histocompatibility complex class I in skeletal muscle: primary screen against the NCATS Pharmaceutical Collection (AID 1347407).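 Note: luminescence of HiBiT knocked into endogenous HLA-B as interferon-induced MHC class I level; % is set by controls: 0 for no effect and ±100 for the full control effect.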 In short, it runs like this: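 Immortalized human myoblasts (C25cl48) with HiBiT knocked into endogenous HLA-B*08:01 were stimulated with 4 ng/ml IFN-beta and treated with compounds (8-point, 1:5, top 46 uM final) for 24 h at 37 C; HiBiT lytic luminescence read.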

Test [8] concerns the target Protein phosphatase 1D (Homo sapiens) (UniProt O15297). In words: RapidFire Mass Spectrometry qHTS Assay for Modulators of WT P53-Induced Phosphatase 1 (WIP1) (AID 1347424).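 Note: amount of dephosphorylated VEPPL-S-QETFS peptide product formed by WIP1; series mostly up to about 63 µM; plate controls were DMSO wells for no effect and GSK830371 inhibitor control at 10 µM for full effect.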 In short, it runs like this: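 10 nM WIP1 + cpd, 1 h RT; + 2 uM VEPPL-pS-QETFS, 5 min RT; stop 0.5% formic acid; labelled product standard 1 uM; RapidFire MS. Buffer 50 mM Tris pH 7.5, 30 mM MgCl2, 1 mM TCEP.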

The target is the same in test [9]. As to the kind of experiment: Rhodamine-PBP qHTS Assay for Modulators of WT P53-Induced Phosphatase 1 (WIP1) (AID 1347425). Note: % of control where 0% means no effect. A digest of the protocol:
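The read-out is the change in Rhodamine-PBP fluorescence (f1 - f0, ex 525/em 598 nm) as Pi is released, read each minute for 11 min. Final reaction: 5 nM WIP1, 10 uM phosphopeptide VEPPL-pS-QETFS, 10 uM Rh-PBP, 50 mM Tris-HCl pH 7.5, 30 mM MgCl2. Compound was preincubated with enzyme for 1 hour at room temperature.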

For test [10], the target named is Calcium and integrin-binding protein 1 (Homo sapiens) (UniProt Q99828). In words: Primary qHTS for Identification of Calcium Integrin Binding Protein 1 (CIB1) Competitor (AID 1508620). Note: potency is the fitted concentration of half-maximal effect. In short, it runs like this:
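CIB1-GST (1 uM final) and compound incubated 15 min at room temperature before adding FITC-alphaIIb peptide tracer (100 nM final). Competition for binding read by fluorescence polarization (ex 480, em 540) after another 15 min at room temperature.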

For test [11] the target is unchanged. As to the kind of experiment: Confirmatory qHTS for Identification of Calcium Integrin Binding Protein 1 (CIB1) Competitor (AID 1508617). Note: potency is the fitted concentration of half-maximal effect; nearly all actives have a fitted effect of over 65% in size. In short, it runs like this: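 Compounds at up to 114 uM final met 1 uM GST-tagged CIB1 for 15 min at room temperature (HEPES pH 7.4, 5 mM CaCl2). FITC-labelled alphaIIb peptide, 100 nM, added; polarization read after 15 min more.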

A short description of test [12]: Counterscreen qHTS for small molecule stabilizers of the endoplasmic reticulum resident proteome: GLuc-NoTag assay (AID 1508627).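 Note: SH-SY5Y cells given compound then 100 nM thapsigargin to empty ER calcium; series mostly up to about 76 µM; 0% = thapsigargin alone and -100% = DMSO vehicle control.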 In short, it runs like this:
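Luminescence of Gaussia luciferase secreted into the medium (coelenterazine, 0.07x final, unlysed cells) was the read-out. Human SH-SY5Y neuroblastoma cells constitutively secreting untagged GLuc received compound for 19 h, then 100 nM thapsigargin for 4 h.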
A general note: The purpose of a counterscreen is to sort out artefacts and off-target activity.

The nature of test [13]: Cell Viability qHTS for small molecule stabilizers of the endoplasmic reticulum resident proteome (AID 1508629).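 Note: human SH-SY5Y neuroblastoma cells carrying the GLuc-SERCaMP reporter; compound exposure about 46 h in total before the viability read; % is set by controls: 0 for no effect and ±100 for the full control effect.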 The conditions noted are these: cell viability counter-screen, 100 nM thapsigargin for final 4 h.

A number with no mark means an inactive call. Records with an inconclusive call do not appear. Active and inactive are the calls of the source. Calls come from the whole dose curve; as a rule, active = well fitted curve in the direction sought with a large enough effect; inconclusive = small, poorly fitted or top-dose-only effect, or another doubt; inactive = no such curve, though single readings can be large; an effect the other way counts as inactive or inconclusive.

Sequence of Protein phosphatase 1D (Homo sapiens) (O15297 whole entry, looked up): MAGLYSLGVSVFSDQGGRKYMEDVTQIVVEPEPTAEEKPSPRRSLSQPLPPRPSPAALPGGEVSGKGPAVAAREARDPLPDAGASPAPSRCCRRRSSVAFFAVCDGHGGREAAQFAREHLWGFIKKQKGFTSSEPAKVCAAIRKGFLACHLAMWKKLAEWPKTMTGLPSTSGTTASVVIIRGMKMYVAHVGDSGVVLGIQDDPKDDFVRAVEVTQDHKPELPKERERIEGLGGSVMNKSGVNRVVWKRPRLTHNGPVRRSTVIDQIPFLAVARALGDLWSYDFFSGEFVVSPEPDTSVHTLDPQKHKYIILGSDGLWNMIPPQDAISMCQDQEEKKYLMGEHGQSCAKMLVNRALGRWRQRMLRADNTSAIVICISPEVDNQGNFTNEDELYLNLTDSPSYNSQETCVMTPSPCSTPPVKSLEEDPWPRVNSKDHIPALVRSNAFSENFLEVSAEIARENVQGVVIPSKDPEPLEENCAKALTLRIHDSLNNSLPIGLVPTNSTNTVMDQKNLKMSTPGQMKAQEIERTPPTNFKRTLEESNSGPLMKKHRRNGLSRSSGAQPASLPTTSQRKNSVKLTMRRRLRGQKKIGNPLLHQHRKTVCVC
Sequence of Calcium and integrin-binding protein 1 (Homo sapiens) (Q99828 whole entry, looked up): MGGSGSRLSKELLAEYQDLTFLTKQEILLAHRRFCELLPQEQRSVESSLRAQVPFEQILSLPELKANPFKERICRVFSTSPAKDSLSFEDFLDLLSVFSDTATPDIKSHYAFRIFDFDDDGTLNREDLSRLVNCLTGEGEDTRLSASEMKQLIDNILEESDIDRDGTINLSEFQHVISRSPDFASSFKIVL

`CCC(NC(C)C)C(O)c1ccc(O)c(O)c1` (configuration not stated): the call in [1], in test [2], in test [3] and in test [5] was inactive. Further, the Potency entry in test [4] and in test [6] was “inactive” each time.

On to `Cc1ccc(O)c2ncccc12`, for which the Potency result in test [7], in test [8] and in test [4] was “inactive” in each case. In [9], the outcome was inactive.

Consider `N[C@H](CO)C(=O)O`, for which the call in test [1], in test [2], in test [3] and in [5] was inactive. Moreover, the Potency result in [4] and in [6] was “inactive” in each case.

For the molecule `CN1CCC(=C2c3ccccc3Sc3ccccc32)CC1`, the Potency entry in [7], in [8], in [4] and in test [10] was “inactive” throughout. Moreover, the molecule was called inactive in test [9].

Consider `COc1cc2c(cc1OC)C(C(C(=O)N(CCc1ccc(OC)c(OC)c1OC)CCc1ccc(OC)c(OC)c1OC)c1ccccc1)=NCC2` (configuration not stated), for which the Potency result in test [7], in test [8], in [4] and in [10] was “inactive” in each case. For the same molecule, in test [9], the molecule was called inactive.

For the molecule `NC(=O)CC[C@@H]1NC(=O)[C@H](Cc2ccccc2)NC(=O)[C@H](Cc2ccc(O)cc2)NC(=O)CCSSC[C@@H](C(=O)N2CCC[C@H]2C(=O)N[C@@H](CCCN=C(N)N)C(=O)NCC(N)=O)NC(=O)[C@H](CC(N)=O)NC1=O`, the Potency result in [7], in test [8], in [4] and in test [10] was “inactive” throughout. In test [9], the molecule was called inactive.

For `Cc1cccn2c(=O)c(-c3nnn[nH]3)cnc12`, the Potency result in test [7], in test [8], in test [4] and in [10] was “inactive” in each case. For the same molecule, the call in [9] was inactive.

Regarding `CC(C)COC(=O)OCN1C(=O)CN(CCN2CC(=O)N(COC(=O)OCC(C)C)C(=O)C2)CC1=O`, the molecule was classed as inactive in test [1], in test [2], in test [3] and in [5]. Also, the Potency entry in [4] and in [6] was “inactive” throughout.

As to `Nc1cc(Cl)c(NC2=NCCN2)c(Cl)c1`, the outcome in test [1], in [2], in [3] and in test [5] was inactive. Besides, the Potency entry in [4] and in test [6] was “inactive” throughout.

In the case of `N[C@@H](Cc1cnc[nH]1)C(=O)O`, the call in test [1], in [2], in test [3] and in [5] was inactive. The Potency result in test [4] and in test [6] was “inactive” in each case.

Take `CC[C@@H](CO)NCCN[C@@H](CC)CO`: the Potency entry in test [7], in test [8], in test [4] and in test [10] was “inactive” in each case. Also, the outcome in test [9] was inactive.

In the case of `CCOc1ccc2nc3cc(N)ccc3c(N)c2c1`, the Potency entry in test [7], in [8], in [4] and in [6] was “inactive” throughout. Further, in test [9], the molecule was classed as inactive. Besides, the Potency in [11] was 25.1 µM (active); in test [10], 44.7 µM (active).

For `COC(=O)[C@H]1[C@H]2C[C@H]3c4[nH]c5ccccc5c4CCN3C[C@H]2CC[C@@H]1O`, the outcome in test [1], in test [2] and in [3] was inactive. Besides, the Potency entry in test [4] and in test [6] was “inactive” throughout.

Take `CC[C@H](C)C(=O)O[C@H]1CCC=C2C=C[C@H](C)[C@H](CC[C@@H]3C[C@@H](O)CC(=O)O3)[C@H]21`: the molecule was classed as inactive in test [1], in test [2], in test [3] and in test [5]. In test [4], the Potency result was “inactive”. In addition, the Potency in test [6] is 2 µM (active).

In the case of `O=C(O)c1cc2cc(Cc3cccnc3)ccc2o1`, the outcome in test [1], in [2], in [3] and in [5] was inactive. The Potency result in [4] and in [6] was “inactive” in each case.

Regarding `O=C1CCC(c2ccc(-n3ccnc3)cc2)=NN1`, the molecule was called inactive in [1], in test [2], in test [3] and in test [5]. In addition, the Potency result in test [4] and in test [6] was “inactive” in each case.

For the molecule `CNCCC(Oc1ccccc1C)c1ccccc1` (configuration not stated), the outcome in [1], in test [2], in [3] and in [5] was inactive. In addition, the Potency result in [4] and in test [6] was “inactive” in each case.

Take `OC[C@H]1O[C@H](O[C@]2(CCl)O[C@H](CCl)[C@@H](O)[C@@H]2O)[C@H](O)[C@@H](O)[C@H]1Cl`: the Potency result in test [7], in test [8], in test [4] and in test [10] was “inactive” each time. For the same molecule, the molecule was called inactive in [9].

`COc1cc(N)c(Cl)cc1C(=O)NC1CCN(CCCOc2ccc(F)cc2)CC1OC` (configuration not stated): the Potency entry in [7], in [8], in test [4] and in test [10] was “inactive” each time. Besides, the call in test [9] was inactive.

As for `CCCCOc1cc(C(=O)NCCN(CC)CC)c2ccccc2n1`, the Potency result in [7], in [8], in test [4] and in test [10] was “inactive” in each case. Besides, in [9], the result was inactive.

Turning to `C1CCc2nnnn2CC1`, the call in test [1], in test [2], in test [3] and in test [5] was inactive. In addition, the Potency entry in test [4] and in test [6] was “inactive” each time.

For `CCCn1c(=O)[nH]c(=O)c2[nH]cnc21`, the molecule was classed as inactive in [1], in test [2], in [3] and in test [5]. Moreover, the Potency entry in [4] and in test [6] was “inactive” throughout.

For `CC1(C)CCC(NC(=O)[C@@H](N)CCC(=O)O)CC1`, the result in test [1], in [2], in test [3] and in test [5] was inactive. Also, the Potency entry in [4] and in test [6] was “inactive” each time.

On to `NC(CO)(CO)CO`, for which the Potency entry in test [7], in test [8], in test [4] and in [10] was “inactive” each time. In addition, the molecule was classed as inactive in test [9].

Consider `CCCC1O[C@@H]2C[C@H]3[C@@H]4CCC5=CC(=O)C=C[C@]5(C)[C@H]4[C@@H](O)C[C@]3(C)[C@]2(C(=O)CO)O1` (some centres not stated), for which the call in test [1], in test [2], in test [3] and in test [5] was inactive. For the same molecule, the Potency entry in test [4] and in test [6] was “inactive” in each case.

With `CCN(CC)C(=O)/C(C#N)=C/c1cc(O)c(O)c([N+](=O)[O-])c1`, the Potency result in test [7], in [8], in [4] and in [10] was “inactive” each time. In addition, the molecule was classed as inactive in test [9].

`CC(=O)O[C@H]1C[C@@H]2CC[C@@H]3[C@H](CC[C@@]4(C)[C@H]3C[C@H]([N+]3(C)CCCCC3)[C@@H]4OC(C)=O)[C@@]2(C)C[C@@H]1[N+]1(C)CCCCC1`: the molecule was classed as inactive in [1], in test [2], in [3] and in test [5]. Moreover, the Potency entry in [4] and in test [6] was “inactive” in each case.

Turning to `CC(CCc1ccccc1)NCC(O)c1ccc(O)c(C(N)=O)c1` (configuration not stated), the molecule was called inactive in [1], in test [2], in test [3] and in test [5]. For the same molecule, the Potency entry in [4] and in [10] was “inactive” each time.

On to `Oc1ccc(O)cc1`, for which the outcome in [1], in test [2], in [9], in test [3], in test [5] and in test [12] was inactive. For the same molecule, the Potency entry in test [7], in test [8], in [4] and in test [10] was “inactive” throughout. For the same molecule, in [13], the max response is -23.4%.

In the case of `COc1ccc(OC)c(C(O)CNC(=O)CN)c1` (configuration not stated), the Potency entry in test [7], in test [8], in test [4] and in test [10] was “inactive” throughout. In addition, in test [9], the molecule was classed as inactive.

`CCCCS(=O)(=O)N[C@@H](Cc1ccc(OCCCCC2CCNCC2)cc1)C(=O)O`: the Potency entry in [7], in test [8], in test [4] and in test [10] was “inactive” throughout. Moreover, the result in [9] was inactive.
